Experimental data as given in ChEMBL document CHEMBL3988442, “University of Dundee, Small-Polar-MMV Screening Library” (2021).
In all, about 85,000 compounds went through this assay and about 440 (0.52%) showed an effect of 50% or more. This is one part of a sample in which strong results are shown more often than they occur.

Assay: In vitro enzyme assay to detect hydrolysis of chlorophenol red-beta-D-[…] directly proportional to the number of Toxoplasma stably expressing beta-galactosidase
Assay type: functional, organism-based, Toxoplasma gondii
Set-up: scale not given: in the data most compounds retested in dose-response had high values

Row | Compound | Percent Effect (10 µM) [%] | Percent Effect (50 µM) [%]
1 | Cc1nnsc1CN(C)C(=O)c1ccccc1 |  | 22.64
2 | CC(C)C1=NOC2(CCN(Cc3c[nH]c4ccccc34)CC2)C1 | 33.52 | 
3 | Cc1ccc(CN(CC(=O)N2CCNC2=O)C(C)C)s1 |  | -25.32
4 | C1CC(C2CNC2)CO1 (configuration not stated) |  | 5.994
5 | O=C(c1cnc(-c2cccnc2)nc1)N1CCSCC1 | 1.887 | 
6 | Cn1cc(CN2C[C@@H]3COC[C@@H](C(=O)N4CCCCO4)[C@@H]3C2)cn1.O=C(O)C(F)(F)F.O=C(O)C(F)(F)F | 0.4992 | 
7 | CC(C)CCN1CCN(C(=O)c2nccnc2N)CC1 |  | 0.2706
8 | Cc1cc(C(=O)Nc2ccc3c(c2)CC(=O)N3)c(C)o1 |  | 62.73
9 | Cc1ccccc1OCCC(=O)OC(C)C(=O)Nc1sccc1C(N)=O (configuration not stated) | -4.306 | 
10 | COCCC1CN(C(=O)c2ccc(C)c(F)c2)CCO1 (configuration not stated) |  | -2.005
11 | CC(C)NC(=O)C1CN(C(=O)NCc2ccccc2)CC12CCOCC2 (configuration not stated) | -9.471 | 
12 | Cc1nn(C)c2c(NCCCn3cccn3)nc(C(C)C)nc12 | 10.17 | 
13 | CCCn1ncc(-c2ccnc(NC3CC(C)(C)NC(C)(C)C3)n2)c1C | 50.73 | 
14 | COc1ccc(C(C)N(C)Cc2c(C3CC3)[nH]c3ncccc23)cc1.Cl (configuration not stated) | 65.16 | 
15 | OC1(CNCCc2csc(-c3ccncc3)n2)CCCNC1 (configuration not stated) | -15.25 | 
16 | CCCC(=O)N(C)C1CCN(C)CC1 |  | 4.372
17 | OC[C@H]1CCCN1c1nccc(-c2cncnc2C2CCCCC2)n1 | 29.63 | 
18 | C=C/C=c1\c(=C/C)oc2c(NCc3ccccc3)nc(C)nc12 | 54.55 | 
19 | Cc1cc(Br)cc(C(=O)NC2(C(N)=O)CC2)c1 |  | 10.26
20 | COCC(=O)N1CCN(c2ncnc3cccc(F)c23)CC1 | -5.192 | 
21 | CCc1nc(C2CCCN2CC(=O)Nc2nncs2)no1 (configuration not stated) | 2.118 | 
22 | CC(Sc1n[nH]c(-c2ccccn2)n1)C(=O)N(C)C (configuration not stated) |  | 2.084
23 | COc1ccc(OCCc2nnc(NC(C)=O)s2)cc1 | -4.781 | 

Row | Compound | Percent Effect (10 µM) [%] | Percent Effect (50 µM) [%]
24 | CC(C)c1cc(NC(=O)c2ccc(C(=O)NC(C)(C)C)cc2)[nH]n1 | 9.105 | 
25 | CC(=O)NCc1cccc(OCc2ccccn2)c1 |  | 53.39
26 | CC1COCCN1CCNS(C)(=O)=O (configuration not stated) |  | -4.94
27 | COc1ccc(NC(=O)c2ccc(Br)cn2)cc1CO |  | -27.31
28 | COc1cccc(N2CCC(CNCc3cccc(C#N)c3)C2)c1 (configuration not stated) | -3.388 | 
29 | Cn1ncc(C(=O)N2CCOCC2)c1Cl | 29.02 | 
30 | CN(C)c1ncc2c(n1)CN(C1CC(C)(C)NC(C)(C)C1)C2=O | -0.4714 | 
31 | CC(=O)Nc1cc(C2CC2)nn1-c1nc(C)c(C)c(=O)[nH]1 | -13.24 | 
32 | N[C@@H]1CCC[C@@H](Oc2ccc(F)cc2Oc2ccccc2)[C@@H]1O | 2e-14 | 
33 | Fc1ccc(CN2CCCC2Cn2cccn2)c2ncccc12 (configuration not stated) | 4.2 | 
34 | OC1CCCN(CCOc2ccccc2)C1 (configuration not stated) |  | 1.087
35 | C1CC(c2noc(C3CC3)n2)CN(CCOCC2CC2)C1 (configuration not stated) | 10.99 | 
36 | COc1ccc(C(=O)Nc2c(C(=O)N(C)C)nn(C)c2C)cc1 | 52.86 | 
37 | NC(=O)C1CCN(CCOc2ccccc2F)CC1 |  | -5.356
38 | COCC(=O)N1CCn2c(COc3cccnc3)cnc2C1C.O=C(O)C(F)(F)F (configuration not stated) | 84.28 | 
39 | Cn1cc(CN2CC(C(=O)Nc3ccccc3)C3(CCOCC3)C2)cn1.O=C(O)C(F)(F)F (configuration not stated) | -1.627 | 
40 | COc1cccc(-c2noc(C3CCN(Cc4ccccc4C)C3)n2)c1.Cl (configuration not stated) | 42.09 | 
41 | CC(CCc1ccccc1)NC(=O)CNCCCN(C)C.O=C(O)C(=O)O (configuration not stated) | -5.52 | 
42 | Cc1ccc(CN(C)C(=O)CN2CCCC(Cn3cncn3)C2)cc1 (configuration not stated) | -19.93 | 
43 | CCn1ncnc1CN1CCCC2(C1)CN(C)C(=O)O2 (configuration not stated) |  | -8.186
44 | O=C(NC1=NCCS1)c1cc2cc(F)ccc2s1 |  | -6.521
45 | CCOC(=O)NCCC(=O)N1CCCCCC1 |  | 12.12
46 | CN(C)CC1CN(Cc2nc(-c3ccccn3)no2)CCO1 (configuration not stated) | 86.82 | 

Row | Compound | Percent Effect (10 µM) [%] | Percent Effect (50 µM) [%]
47 | Cc1c[nH]nc1C1CCN(C(=O)C2CCC2)CC1 | 14.73 | 
48 | CN(CCC#N)CC1CCN(CCO)CC1 |  | -6.076
49 | CN(Cc1cccnc1)C(=O)c1cccc(Cl)c1 |  | 11.97
50 | Cc1ccc(-c2cc(C(=O)NCCC3=CCCCC3)[nH]n2)o1 | 28.69 | 
51 | COc1c(CNC2CCOc3c(Cl)cccc32)c(C(C)C)nn1C (configuration not stated) | 50.26 | 
52 | CCCNC(=O)C1=NN(C)C(=O)CC1 |  | -13.89
53 | CN(C)CC(C)(C)CN1CCC(c2ccnc(-c3cccc(O)c3)c2)C1 (configuration not stated) | 7.739 | 
54 | CC(C)N1CCCN(c2nc(-c3cccnc3)nc3c2cnn3C)CC1 | 55.95 | 
55 | NCC(c1ccc(Cl)cc1)N1CCc2sccc2C1 (configuration not stated) | 32.54 | 
56 | CCc1cc(=O)[nH]c(-n2nc(C3CC3)cc2NC(=O)C2CC2)n1 | 96.09 | 
57 | NCc1cc2c([nH]c1=O)CCC2 |  | 5.937
58 | CN1C(=O)[C@H]2CN(Cc3cccc(Cl)c3F)C[C@H]2C1=O |  | -8.035
59 | CCCN(CCOC)CC(=O)N(C)C |  | 8.072
60 | Cc1cc(NC(=O)NCc2cccnc2OC2CCCC2)n(C)n1 | -3.087 | 
61 | OCCOc1ccc(NCc2cccnc2)cn1 | 0.5408 | 
62 | Nc1cc(-c2c[nH]nc2C2CCN(C(=O)C3CCCC3)C2)ccn1 (configuration not stated) | 5.055 | 
63 | O=C(NCC(F)(F)F)c1ccccc1NCCCO |  | 5.629
64 | O=C(Nc1nncs1)c1cccc(O)c1 |  | -14.91
65 | O=C1NCCOc2ccc(Br)cc21 |  | -18.86
66 | Cc1c(N)cnn1C1CCOCC1 |  | -9.55
67 | CNC(=O)CN1CCC(NC(=O)c2cccs2)CC1 |  | -6.649
68 | CC(=O)NC(C)C(=O)Nc1ccc2ccccc2c1 (configuration not stated) |  | -30.81
69 | Cc1ccc([C@]2(O)CC[C@H]3CN(Cc4cccc(F)c4F)C[C@H]32)nc1.O=C(O)CC(O)(CC(=O)O)C(=O)O | -4.995 | 

Row | Compound | Percent Effect (10 µM) [%] | Percent Effect (50 µM) [%]
70 | COc1ccc(CN2CCCNCC2)cc1 |  | 13.71
71 | COc1c(C)cnc(CN(C)C2CCN(C3CCOCC3)CC2)c1C | 16.07 | 
72 | Cc1ccc(CN2Cc3nnn(C)c3C(COCC3CC3)C2)s1.O=C(O)C(F)(F)F (configuration not stated) | -9.58 | 
73 | CC(C)n1nc2c(cc1=O)CN(c1ncnc3ccccc13)CC2 | -24.89 | 
74 | CCCc1nc(NCCc2ccccc2)c2c(n1)c(C)nn2CC | 68.81 | 
75 | Cc1cnc(NCC(O)CN2CCCCC2)nc1 (configuration not stated) |  | -5.965
76 | COc1c(C(=O)NCC(C)C)nnn1Cc1ccccc1 | 74.28 | 
77 | O=S(=O)(c1ccc2c(c1)CCCN2)N1CCCC1 |  | 5.041
78 | COCCNc1nnc(-c2ccccn2)s1 | 14.66 | 
79 | CN(C)CCCNCCC(Cc1ccccc1)C1CCOC(C)(C)C1.O=C(O)C(=O)O (configuration not stated) | 77.21 | 
80 | CC(=O)c1sc(NCCc2ccccn2)nc1C |  | -25.25
81 | COCC(=O)NCCc1cc(Cl)c2c(c1)OCCO2 |  | -0.1362
82 | CS(=O)(=O)c1ccc(-c2cc(O)cc(CCC3CCCCN3)c2)cc1 (configuration not stated) | 50.66 | 
83 | O=C1COc2ccc(NC(=O)c3ccccc3)cc2N1 |  | 3.882
84 | COc1ccc(-c2cncc(N)c2)cc1CO |  | 96.02
85 | CNCC(=O)Nc1ccccc1OC |  | 7.8
86 | Nc1n[nH]c(SCc2ccc3c(c2)OCCO3)n1 |  | 48.58
87 | Cc1cc(CN(C)C(=O)c2cnn(C)c2C)no1 |  | -0.6579
88 | O=C(Cn1cc(Cl)cn1)N1CCCC(c2ccn[nH]2)C1 (configuration not stated) | -16.77 | 
89 | CC(C(=O)Nc1sccc1C(N)=O)N(C)CCOc1ccccc1 (configuration not stated) | 66.89 | 
90 | Cc1cc(C2CCCN(CC(=O)Nc3nc4c(s3)CCC4)C2)n[nH]1 (configuration not stated) | 56.52 | 
91 | COc1c(CNC2CCOc3c(Cl)cccc32)c(C)nn1C.Cl (configuration not stated) | -5.172 | 
92 | CCn1nc(C)c2nnn(CC(=O)Nc3ccc(C)cc3)c(=O)c21 | 5.455 | 

Row | Compound | Percent Effect (10 µM) [%] | Percent Effect (50 µM) [%]
93 | CCn1ccc(C(=O)NCc2ccco2)n1 |  | -13.38
94 | CCn1c(NCc2ccccc2)nc2c(C)nn(C)c2c1=O | 72.53 | 
95 | CCn1nc2c(cc1=O)CN(c1ncnc3ccsc13)CC2 | 76.59 | 
96 | Cc1cnc(C(NC(=O)NCc2nc(C3CC3)no2)C2CC2)s1 (configuration not stated) | 2.41 | 
97 | COC(=O)c1ccc(NCC(=O)N2CCCCC2)cc1 |  | -5.615
98 | CSCC(CCO)NC(=O)c1cccc(Cl)c1F (configuration not stated) | -4.915 | 
99 | CCNC(=O)c1nnn(Cc2ccccc2)c1OC | -0.1195 | 
100 | CCNc1ncc2c(n1)CN(c1ccc(Cl)cc1)C2=O | 65.79 | 
101 | O=C(NCCO)c1nnsc1-c1ccc(Cl)cc1 |  | -1.39
102 | CCN(CC)c1nc(C)cc(C(=O)Nc2cnn(CC)c2)n1 | -30.04 | 
103 | COc1ccc(C(=O)CNC(=O)c2nc(Cl)sc2C(C)C)cc1 | 18.25 | 
104 | CC(O)CNCc1ccc(OCc2ccc3c(c2)OCCO3)cc1.Cl (configuration not stated) | -0.2514 | 
105 | Cc1ccc(F)cc1S(=O)(=O)N1CCN[C@H](C)C1 |  | -0.3006
106 | CNc1ncc2c(n1)CN(c1cccc(OC)c1)C2=O | 69.02 | 
107 | C(Cc1noc(C2CNC2)n1)OCC1CC1 |  | 84.88
108 | CC(=O)c1ccc(Br)o1 |  | 1.756
109 | Cc1ccc(F)cc1NC(=O)C(C)Nc1cnn(C)c1 (configuration not stated) |  | 17.75
110 | CCC1=NC(SCC(=O)c2ccc(OC)cc2)c2cc(CC)sc2N1 (configuration not stated) | 50.44 | 
111 | CCc1nc(NCCCOC)c2c(n1)c(C)nn2C | 6.336 | 
112 | OCC1(Cc2ccccc2F)CCCNC1 (configuration not stated) |  | 2.008
